Reference: PubChem BioAssay (NCI)
This is part of a sample that, as a whole, favours compounds with a hit. Of some 79,000 tested, about 15% had one in any assay. Activity calls are given as the source filed them. No stated cut-off is given here; in the data, active means growth inhibition above about 70%; inactive means the rest.

Legend:
[1] = NCI Yeast Anticancer Drug Screen. Data for the rad52 strain (AID 147);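 further: 0% = growth of vehicle-treated control cultures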; conditions: S. cerevisiae rad52 mutant growth inhibition, active compounds read high
In short: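 Growth of repair-deficient yeast cells was compared between compound-treated and vehicle-treated cultures to give percent inhibition.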

[2] = NCI Yeast Anticancer Drug Screen. Data for the wt1 strain (AID 149);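 further: 0% = growth of vehicle-treated wt1 cultures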; conditions: S. cerevisiae wt1 strain (SPY 50644) growth inhibition, active compounds read high
In short: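 Growth inhibition read against vehicle controls after compound exposure of the wt1 yeast strain.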

[3] = NCI Yeast Anticancer Drug Screen. Data for the rad50EPP+ strain (AID 151);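 further: 0% = growth of vehicle-treated control cultures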; conditions: S. cerevisiae rad50 mutant strain, active compounds read high
In short: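 Measured: growth inhibition of rad50EPP+ yeast. Reference: vehicle-treated controls. Screen uses strains with defined genetic alterations in DNA damage repair or cell cycle control.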

[4] = NCI Yeast Anticancer Drug Screen. Data for the rad50 strain (AID 155);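 further: 0% = growth of vehicle-only cultures of the same strain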; conditions: S. cerevisiae rad50 strain growth inhibition, active compounds read high
In short: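 Readout: growth inhibition relative to vehicle-treated cultures. Compound exposure was carried out in a genetically defined yeast strain deficient in DNA damage repair.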

[5] = NCI Yeast Anticancer Drug Screen. Data for the mec2-1 strain (AID 157); conditions: S. cerevisiae mec2-1 strain, active compounds read high
In short: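 Compounds were applied to mec2-1 yeast cells. Their growth was then compared with that of vehicle-treated cultures to give growth inhibition.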

[6] = NCI Yeast Anticancer Drug Screen. Data for the rad14 strain (AID 159);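 further: 0% = growth of vehicle-treated control cultures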; conditions: S. cerevisiae rad14 strain growth inhibition, active compounds read high
In short: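 Growth inhibition vs vehicle controls; genetically altered yeast strain (DNA damage repair defect) treated with test compounds.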

[7] = NCI Yeast Anticancer Drug Screen. Data for the sgs1 mgt1 strain (AID 161);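 further: 0% = growth of cultures given vehicle only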; conditions: S. cerevisiae sgs1 mgt1 strain, active compounds read high
In short: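 Compounds are added to genetically altered yeast, and growth is compared with cultures given vehicle alone to give percent inhibition.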

[8] = NCI Yeast Anticancer Drug Screen. Data for the CLN2oe strain (AID 163);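 further: 0% = growth of vehicle-only control cultures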; conditions: S. cerevisiae CLN2oe strain, active compounds read high
In short: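 Cells of an engineered yeast line with disturbed cell-cycle regulation are treated with compound. Inhibition of growth is then calculated relative to the vehicle-treated reference.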

[9] = NCI Yeast Anticancer Drug Screen. Data for the cln2 rad14 strain (AID 165);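 further: 0% = growth equal to vehicle treated cultures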; conditions: S. cerevisiae cln2 rad14 strain, active compounds read high
In short: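 Strain: cln2 rad14 yeast, altered in cell cycle control and DNA damage repair. Read-out: growth inhibition vs vehicle.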

[10] = NCI Yeast Anticancer Drug Screen. Data for the bub3 strain (AID 167); conditions: S. cerevisiae bub3 mutant strain, active compounds read high
In short: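 Readout: yeast growth inhibition, expressed relative to vehicle-only wells. The test organism is a mutant strain from a panel with lesions in DNA repair or checkpoint genes.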

[11] = NCI Yeast Anticancer Drug Screen. Data for the wt2 strain (AID 169);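 further: 0% = growth of vehicle-treated yeast cultures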; conditions: S. cerevisiae wt2 strain growth inhibition, active compounds read high
In short: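 Growth of compound-treated yeast is measured and expressed as inhibition relative to vehicle-only controls.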

[12] = NCI Yeast Anticancer Drug Screen. Data for the mlh1 strain (AID 171);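 further: 0% = growth of vehicle-treated control cultures of the same strain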; conditions: S. cerevisiae mlh1 strain growth inhibition, active compounds read high
In short: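 Test agents were incubated with yeast bearing a defined DNA damage repair or cell cycle control alteration; values are growth inhibition normalised to vehicle-treated cultures.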

[13] = NCI Yeast Anticancer Drug Screen. Data for the sgs1 strain (AID 173);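 further: 0% = growth of vehicle-only control cultures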; conditions: S. cerevisiae sgs1 mutant, active compounds read high
In short: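 Strain with an altered DNA repair or cell cycle pathway exposed to compound. Growth then measured. Value = inhibition versus vehicle control.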

[14] = NCI Yeast Anticancer Drug Screen. Data for the mlh1 rad18 strain (AID 175); conditions: S. cerevisiae mlh1 rad18 strain growth inhibition, active compounds read high
In short: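 A repair-deficient yeast strain is exposed to test compound, and growth is scored relative to vehicle-treated controls.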

[15] = NCI Yeast Anticancer Drug Screen. Data for the rad18 strain (AID 177); conditions: S. cerevisiae rad18 mutant growth inhibition, active compounds read high
In short: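 DNA-repair-defective yeast; compound treatment; growth inhibition scored against vehicle.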

[16] = at 5.0 µM (retest, dose inferred, filed as 0.5)
[17] = at 50.0 µM (retest, dose inferred, filed as 5.0)

Measured: growth inhibition

C=Cc1cnc([N+](=O)[O-])n1C
active: [1]; at 33.0 µM 85% | [1]; at 100.0 µM 95% | [2]; at 100.0 µM 85% | [3]; at 33.0 µM 82% | [3]; at 100.0 µM 91% | [4]; at 33.0 µM 86% | [4]; [17] 87% | [4]; at 50.0 µM 78.5% | [4]; at 100.0 µM 94% | [5]; at 33.0 µM 87% | [5]; [17] 94% | [5]; at 50.0 µM 85.7% | [5]; at 100.0 µM 95% | [6]; at 11.0 µM 76% | [6]; at 33.0 µM 96% | [6]; at 100.0 µM 98% | [7]; [17] 95% | [7]; at 50.0 µM 83.1% | [8]; at 100.0 µM 86% | [9]; [17] 93% | [9]; at 50.0 µM 90.2% | [10]; at 50.0 µM 82.1% | [10]; at 100.0 µM 82% | [11]; at 100.0 µM 96% | [12]; at 100.0 µM 90% | [13]; at 33.0 µM 85% | [13]; at 100.0 µM 92% | [14]; [16] 79% | [14]; [17] 90% | [14]; at 50.0 µM 90.2% | [15]; at 1.2 µM 85% | [15]; at 3.7 µM 92% | [15]; at 11.0 µM 94% | [15]; at 33.0 µM 94% | [15]; at 100.0 µM 94%
inactive: [1]; at 1.2 µM 2% | [1]; at 3.7 µM 35% | [1]; at 11.0 µM 65% | [2]; at 1.2 µM 13% | [2]; at 3.7 µM 21% | [2]; at 11.0 µM 19% | [2]; at 33.0 µM 39% | [3]; at 1.2 µM -1% | [3]; at 3.7 µM 15% | [3]; at 11.0 µM 41% | [4]; at 1.2 µM 3% | [4]; at 3.7 µM 17% | [4]; [16] 23% | [4]; at 11.0 µM 52% | [5]; at 1.2 µM 11% | [5]; at 3.7 µM 3% | [5]; [16] 0% | [5]; at 11.0 µM 26% | [6]; at 1.2 µM -1% | [6]; at 3.7 µM 25% | [7]; [16] 61% | [8]; at 1.2 µM -14% | [8]; at 3.7 µM 8% | [8]; at 11.0 µM 14% | [8]; at 33.0 µM 33% | [9]; [16] 39% | [10]; at 1.2 µM -5% | [10]; at 3.7 µM -2% | [10]; [16] 8% | [10]; at 11.0 µM -2% | [10]; at 33.0 µM 20% | [10]; [17] 69% | [11]; at 1.2 µM -31% | [11]; at 3.7 µM -43% | [11]; at 11.0 µM -34% | [11]; at 33.0 µM 63% | [12]; at 1.2 µM -4% | [12]; at 3.7 µM 7% | [12]; at 11.0 µM 18% | [12]; at 33.0 µM 44% | [13]; at 1.2 µM 22% | [13]; at 3.7 µM 51% | [13]; at 11.0 µM 69%
